Test results: PubChem BioAssay (EPA / NIEHS)
“And” between values parts separate entries of the source, which are not always exact repeats. Equal values may be shown once. Records with an inconclusive call do not appear. Some structures have more than one record in an assay (separate samples or runs), and their calls can disagree. The source made the active and inactive calls. Rule for the calls: active = hit-call score of the fitted dose curve at least 0.9, where 1 is the maximum; inconclusive = response in the unintended direction; inactive = score below 0.9.

Legend:
[1] = ATG_XTT_Cytotoxicity: Cytotoxicity Assessment in the Attagene TRANS-FACTORIAL HepG2 Assay (AID 2283584)
Summary of the method: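 Cells: human HepG2, transiently transfected with MRTU reporter constructs. Exposure 24 h. Readout: XTT, cell number. Baseline/neg ctrl DMSO; loss-of-signal scored.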

[2] = TOX21_p53_BLA_p2_viability: Viability Assessment in the Tox21 HCT-116 p53 Agonism Beta-lactamase Assay, Phase 2 (AID 2283591);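 note: compound exposure lasted 16 h at 37 °C; actives lower the ATP signal meaning cytotoxicity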
Summary of the method: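 HCT116 p53-bla cells, 4000/well, dosed after 5 h plating (217-fold dilution of DMSO stocks) and incubated 16 h at 37C. Viability taken as cellular ATP by CellTiter-Glo luminescence after 30 min RT; signal loss marks cytotoxicity.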

[3] = biological target: Cellular tumor antigen p53 (Homo sapiens) (UniProt P04637); experiment: TOX21_p53_BLA_p2_ratio: Tox21 HCT-116 p53 Agonism Beta-lactamase Assay, Ratio, Phase 2 (AID 2283592)
Summary of the method: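 HCT116 p53-bla; 4000 cells/well; 5 h pre-incubation; cpd in DMSO, 217-fold dilution; 16 h 37C/5% CO2; CCF4-AM 2 h RT; Ex 405, Em 460/530 ratio; DMSO = baseline; positive fitting direction.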

[4] = TOX21_p53_BLA_p3_viability: Viability Assessment in the Tox21 HCT-116 p53 Agonism Beta-lactamase Assay, Phase 3 (AID 2283593);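 note: cells exposed to compound for 16 h before reading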
Summary of the method: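 HCT116 cells, 4000/well, dosed 5 h after plating by pin transfer (217-fold dilution from DMSO stock) and incubated 16 h at 37C, 5% CO2. Viability read as ATP luminescence with CellTiter-Glo after 30 min at room temperature.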

Sequence of Cellular tumor antigen p53 (Homo sapiens) (P04637 whole entry, looked up): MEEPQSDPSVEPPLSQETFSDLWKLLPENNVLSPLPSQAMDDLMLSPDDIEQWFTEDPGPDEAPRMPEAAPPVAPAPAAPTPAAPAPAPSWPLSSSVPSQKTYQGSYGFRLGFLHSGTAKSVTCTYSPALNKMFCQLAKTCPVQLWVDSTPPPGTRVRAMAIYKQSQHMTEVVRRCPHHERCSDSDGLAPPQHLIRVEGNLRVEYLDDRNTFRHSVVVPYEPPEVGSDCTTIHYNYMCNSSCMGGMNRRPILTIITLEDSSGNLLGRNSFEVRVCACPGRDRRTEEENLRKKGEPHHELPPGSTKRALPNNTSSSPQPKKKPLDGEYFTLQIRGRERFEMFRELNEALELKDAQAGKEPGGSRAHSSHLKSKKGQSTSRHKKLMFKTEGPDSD

Row | SMILES | outcome [1] | outcome [2] | outcome [3] | outcome [4] | AC50 [3] | AC50 [4]
1 | CC(=O)OC1CCCCC1C(C)(C)C (configuration not stated) | inactive | inactive | inactive | inactive | – | –
2 | CC(CC(C)C)=NO | inactive | inactive | inactive | inactive | – | –
3 | N#CC1(N)CCCCC1 | inactive | inactive | inactive | inactive | – | –
4 | C=C(C)C(=O)OCCCCCCCCCCCC | inactive | inactive | inactive | – | – | –
5 | O=C(O)c1ccc2c(c1)C(=O)OC2=O | inactive | inactive | inactive | – | – | –
6 | CCCCC(=O)O | inactive | inactive | inactive | inactive | – | –
7 | C=CCNCC=C | inactive | inactive | inactive | inactive | – | –
8 | CCN1CCCC1=O | inactive | inactive | inactive | inactive | – | –
9 | COc1ccc(C(=O)c2ccccc2)c(O)c1 | inactive | inactive | inactive | inactive | – | –
10 | N=C1C=CC(=C(c2ccc(N)cc2)c2ccc(N)cc2)C=C1 | inactive | inactive | – | inactive | 54.2 µM (active) | –
11 | CC1(C)CCC[C@]2(C)[C@H]3CC(=O)O[C@]3(C)CC[C@@H]12 | inactive | inactive | inactive | inactive | – | –
12 | CC(C)=CCCC(C)=CC#N | inactive | inactive | inactive | inactive | – | –
13 | C=CC(=O)OCCCCCCOC(=O)C=C | inactive | inactive | – | inactive | 69.1 µM (active) and 66.7 µM (active) | –
14 | CCCCNS(=O)(=O)c1ccc(C)cc1 | inactive | inactive | inactive | – | – | –
15 | O=C(O[C@@H]1Cc2c(O)cc(O)cc2O[C@@H]1c1cc(O)c(O)c(O)c1)c1cc(O)c(O)c(O)c1 | inactive | inactive | inactive | inactive | – | –
16 | c1ccc2c(c1)[nH]c1ccccc12 | inactive | inactive | inactive | – | – | –
17 | CCCCCCO | inactive | inactive | inactive | inactive | – | –
18 | CC(C)c1ccc(O)c(C(C)C)c1 | inactive | inactive | inactive | inactive | – | –
19 | Cc1noc(NS(=O)(=O)c2ccc(N)cc2)c1C | inactive | inactive | inactive | inactive | – | –
20 | O=C1CCCCCCCCCCCN1 | inactive | inactive | inactive | inactive | – | –
21 | C/C=C/C=C/CCCCCCCO | inactive | inactive | inactive | inactive | – | –
22 | CCCCCCOc1ccc(N)cc1 | inactive | inactive | inactive | inactive | – | –
23 | CC/C=C\CCOC(=O)c1ccccc1O | inactive | inactive | inactive | inactive | – | –
24 | CCCCNS(=O)(=O)c1ccccc1 | inactive | inactive | inactive | inactive | – | –

Row | SMILES | outcome [1] | outcome [2] | outcome [3] | outcome [4] | AC50 [3] | AC50 [4]
25 | CCCC(CC)c1ccccc1 (configuration not stated) | inactive | inactive | inactive | inactive | – | –
26 | O=C(O)c1cc(O)c2ccccc2c1O | inactive | inactive | inactive | inactive | – | –
27 | O=C(Cl)c1c(Cl)c(Cl)c(C(=O)Cl)c(Cl)c1Cl | inactive | inactive | inactive | inactive | – | –
28 | CCCCC1C(=O)N(c2ccccc2)N(c2ccccc2)C1=O | inactive | inactive | inactive | inactive | – | –
29 | CC(C)(C)C1CCC(=O)CC1 | inactive | inactive | inactive | inactive | – | –
30 | CCCCCCC=O | inactive | inactive | inactive | inactive | – | –
31 | CCCCC1CCC(=O)O1 (configuration not stated) | inactive | – | inactive | – | – | –
32 | O=C(O)CC(C(=O)O)S(=O)(=O)O (configuration not stated) | inactive | – | inactive | inactive | – | –
33 | Oc1ccc(/C=C/c2cc(O)cc(O)c2)cc1 | inactive | inactive | inactive | inactive | – | –
34 | C=C(C)C1CC=C(C)C(OC(C)=O)C1 (configuration not stated) | inactive | – | inactive | – | – | –
35 | CC1CC(=O)CC(C)(C)C1 (configuration not stated) | inactive | – | inactive | – | – | –
36 | CO[Si](C)(C)OC | inactive | – | inactive | – | – | –
37 | C=C(C)C1CC=C(C)CC1 (configuration not stated) | inactive | inactive | – | inactive | – | –
38 | CC(=O)CC(=O)Nc1ccccc1C | inactive | inactive | inactive | inactive | – | –
39 | C[Si](C)(C)N[Si](C)(C)C | inactive | inactive | inactive | inactive | – | –
40 | CCCc1ccc(O)c(OC)c1 | inactive | – | inactive | – | – | –
41 | CCCCCOC(=O)CCCCC | inactive | – | inactive | inactive | – | –
42 | CC1=CCC(C(C)C)C=C1 (configuration not stated) | inactive | inactive | – | inactive | – | –
43 | Cc1c(C(=O)c2c[nH]n(C)c2=O)ccc(S(C)(=O)=O)c1C1=NOCC1 | inactive | – | inactive | – | – | –
44 | CC(C)CCCCCOC(=O)CS | inactive | inactive | – | inactive | – | –
45 | CN(C)c1ccc2nc3ccc(=[N+](C)C)cc-3sc2c1 | inactive | inactive | – | inactive | 8.31 µM (active) and 23 µM (active) and 11.1 µM (active) | 23 µM (active)
46 | CCC(C)(O)CCCC(C)C (configuration not stated) | inactive | – | inactive | inactive | – | –
47 | CC(=O)OCC=C(C)C | inactive | – | inactive | – | – | –
48 | CO[Si](CCCS)(OC)OC | inactive | – | inactive | – | – | –
